Test results reported in PubChem BioAssay AID1233 (SRMLSC, 2008).
Measured potencies and affinities stand elsewhere. Activity calls are given as the source filed them.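 How the source made its calls: active means a dose-response curve fit returns a half-maximal inhibitory concentration, extrapolated values included; inactive means the fit returns no such concentration.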

Molecular target: HMG-CoA reductase [Enterococcus faecalis] (UniProt Q9FD70)
Experiment: class II HMG-CoA reductase inhibition potency – biochemical, Enterococcus faecalis, confirmation (AID 1233)
Settings: purified E. faecalis HMGR, NADPH absorbance 340 nm kinetics; series mostly up to 100 µM

outcome, inactive:
O=C(O)c1cc(CN2CCOCC2)oc1-c1ccccc1
Cc1nc(NC(=O)COC(=O)CCS(=O)(=O)c2ccccc2Cl)c(Cl)cc1Cl
O=C(O)C(Cc1ccccc1)N1C(=O)C2CCCCC2C1=O (stereo not drawn)
COC(=O)c1ccc(NC(=O)Nc2ccccc2F)cc1
Cc1cccc(C(=O)NC2CCN(C(=O)Nc3ccccc3C)CC2)c1
O=C(N/N=C/c1cc(Br)cc(Br)c1O)c1cccc(N2CCCC2=O)c1
COC(c1ccccc1)c1nnc(CCC(=O)NCCC(C)C)o1 (stereo not drawn)
CCOC(=O)C1=C(COc2ccc(F)cc2Cl)NC(=O)NC1c1cc(C)ccc1C (stereo not drawn)
COc1ccc(C2C(C(C)=O)=C(Nc3ccccc3)CC(C)(O)C2C(C)=O)cc1OC (stereo not drawn)
Cc1cc(C(=O)N[C@H](c2ccccc2)[C@@]2(C)C[C@@H]2[C@@H](C)C(=O)Nc2ccc3ccccc3c2)no1
CCC(Sc1ccccn1)C(=O)Nc1cccc([N+](=O)[O-])c1 (stereo not drawn)
O=C(COC(=O)c1cc([N+](=O)[O-])ccc1NCCO)c1ccc(Cl)cc1
O=C(CCc1nnc(CCCc2ccccc2)o1)NCCc1ccccc1
COc1ccc(CCNC2=CC(=O)N(c3ccc(F)cc3)C2=O)cc1
Cc1ccccc1NC(=O)Cn1c(CCC(=O)O)ccc1-c1cccs1
CNc1cc(N2CCCCCC2)ccc1[N+](=O)[O-]
Cc1nn(Cc2ccc(Cl)cc2)c(Cl)c1/C=N/NC(=O)CNc1ccccc1F
COCCOC(=O)c1c(NC(=O)CN2CCOCC2)sc(C(N)=O)c1C
COCc1c(C(=O)Nc2nc(C)cs2)oc2ccccc12
CN(C)S(=O)(=O)c1cccc(NC(=O)Cn2cc(C(F)(F)F)cc(Cl)c2=O)c1
O=c1[nH]ncc2c3ccccc3n(Cc3cccc(Cl)c3)c12
O=C(COC(=O)/C=C/c1cn(-c2ccccc2)nc1-c1cccnc1)Nc1ccc(Cl)cc1Cl
CCOc1cccc2cc(C(N)=O)c(=NCc3ccccc3)oc12
O=S(=O)(NCC1CCCO1)c1ccc2c(c1)OCCO2 (stereo not drawn)
Cc1cc(C)c(S(=O)(=O)c2ccccc2)c(OC(=O)c2c(F)cccc2F)n1
Fc1ccc(-c2csc3[n+]2CCS3)cc1
CCCc1nc(NCc2ccccn2)c2nnn(Cc3ccccc3F)c2n1
Cc1ccccc1NC(=O)Cn1nnc(S(=O)(=O)c2ccc(C(C)(C)C)cc2)c1N
O=C(Cn1cc(C(=O)C(F)(F)F)c2ccccc21)N1CCOCC1
CCOc1ccc(/C=N/NC(=O)CC(=O)Nc2ccc(Cl)c(Cl)c2)cc1
COC(=O)c1ccccc1NC(=O)CSc1nnc(CNS(=O)(=O)c2ccc(C)cc2)n1C
O=C(Nc1ccccc1)N1C2CCC1CC(O)(c1cccnc1)C2 (stereo not drawn)
Cc1ccc(-c2nc3cccnc3s2)cc1NS(=O)(=O)c1ccc2c(c1)CCCC2
COCCCNC(=O)CN(c1cc(Cl)ccc1OC)S(=O)(=O)c1ccc(C)c([N+](=O)[O-])c1
CC(C)N(C(=O)Cn1cnc2cc([N+](=O)[O-])ccc2c1=O)C(C)C
Cn1cnnc1Sc1ccc(C(=O)OCC(=O)NC2CC2)cc1[N+](=O)[O-]
Cc1ccc(-n2c(SCC(=O)N(C)C3CCS(=O)(=O)C3)nc3ccccc3c2=O)cc1 (stereo not drawn)
CCCCC(c1nnnn1CCOC)N1CCN(CC)CC1 (stereo not drawn)
